Sfp PPTase inh: qHTS Assay for Inhibitors of Bacillus subtilis Sfp phosphopantetheinyl transferase (PPTase) | Biochemical Sfp PPTase activity, qHTS | Potency, µM, for the others: largest response in the series, negative = inhibition, hits mostly inhibitors | 4'-phosphopantetheinyl transferase ffp (Bacillus subtilis), Q9F4F7 | actives 3.5% (n = 310,000);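 further: the enzyme is Sfp with the accession as filed and its product quenches rhodamine fluorescence; potency means the concentration at half of the fitted maximal effect; 0% = enzyme reaction without inhibitor and -100% = no enzyme wells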
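After 15 min at room temperature with compound, 15 nM Sfp received 5 uM rhodamine-CoA plus 12.5 uM BHQ-2-ybbR (50 mM Hepes pH 7.6, 10 mM MgCl2). Rate came from the fluorescence difference over 30 min, ex 525/em 598 nm.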
G9a inh: qHTS Assay for Inhibitors of Histone Lysine Methyltransferase G9a; Potency, µM (titrated, usually from 102 µM), for the others: top-dose activity, negative = inhibition, hits mostly inhibitors; AID 504332, 2011; G9a H3K9 monomethylation, AlphaScreen, 2 h; actives 8.8% (n = 350,000); further: potency means the concentration at half of the fitted maximal effect; on the % scale 0 is the no-effect control and ±100 the full control effect; nearly all actives have a fitted effect of over 75% in size
Target sequence (Q96KQ7 913-1193 limits assumed): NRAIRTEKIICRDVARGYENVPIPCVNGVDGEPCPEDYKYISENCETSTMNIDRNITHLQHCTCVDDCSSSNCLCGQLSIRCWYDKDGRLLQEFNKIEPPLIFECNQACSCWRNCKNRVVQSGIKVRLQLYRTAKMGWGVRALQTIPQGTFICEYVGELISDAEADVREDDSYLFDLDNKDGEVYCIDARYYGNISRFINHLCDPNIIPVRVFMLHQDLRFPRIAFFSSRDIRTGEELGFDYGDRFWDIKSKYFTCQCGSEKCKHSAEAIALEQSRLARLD
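Quantitative HTS format: methyltransferase activity on a biotin-tagged H3K9 peptide is measured by AlphaScreen, using a rabbit anti-monomethyl-H3K9 antibody with streptavidin donor and anti-IgG acceptor beads. Final levels are 20 nM enzyme, 500 nM peptide, 20 uM SAM; 2 h RT.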
LMNA splice mod: qHTS Assay for Modulators of Lamin A Splicing; HeLa LMNA splicing GFP/RFP minigene ratio, 48 h; Potency, µM (series often up to 46.1 µM), for the others: top-dose ratio change, negative = inhibition, usual class: inhibitors; actives 0.01% (n = 200,000); AID 1487, 2009; active means well fitted inhibition curve with a large enough effect in the signal ratio, with a control signal flat, not every such curve was filed as active; inconclusive means small, poorly fitted or top-dose-only effect, or effect the other way, or a change in a side signal; the % refers to the signal ratio; further: potency means the concentration at half of the fitted maximal effect; on the % scale 0 is the no-effect control and ±100 the full control effect
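S3 HeLa stable clones carrying a lamin A-EGFP splicing minigene plus DsRed2 were seeded at 600 cells/well in Opti-MEM with 2% FBS, pin-dosed and incubated 48 h at 37°C. Acumen cytometry (488 nm) gave the GFP/RFP total-intensity ratio.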
ALDH1A1 block: qHTS Assay for Inhibitors of Aldehyde Dehydrogenase 1 (ALDH1A1). Aldehyde dehydrogenase 1A1 (Homo sapiens), P00352. Purified ALDH1A1, NADH fluorescence, propionaldehyde substrate. Potency, µM (titrated, usually from 75.3 µM), inactives show at the top dose activity, negative = inhibition, actives largely listed as inhibitors. actives 7.3% (n = 220,000); active means well fitted inhibition curve with a large enough effect, not every such curve was filed as active; inconclusive means small, poorly fitted or top-dose-only effect, or another doubt; inactive means no such curve, though single readings can be large or run the other way;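 further: potency means the concentration at half of the fitted maximal effect; plate controls were no enzyme wells and a reference inhibitor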
miR-21 reporter: qHTS Assay for Modulators of miRNAs and/orActivators of miR-21. HeLa miR-21 FLuc reporter, luciferase, 48 h. Potency, µM (top dose mostly 38.3 µM), inactives show at the highest dose activity change, positive = activation, hits mostly activators. AID 2288, 2010. 340,000 tested, under 10 active;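 further: % of control where 0% means no effect; miR-21 action dims this reporter so a rising signal means less miR-21 action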
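Using DMEM plus 10% FBS, HeLa miR-21-FLuc cells are incubated with test compounds (final up to about 40uM) for 48 hours; firefly luciferase signal is then imaged following reagent-mediated lysis.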
JMJD2E inh: qHTS Assay for Inhibitors of Human Jumonji Domain Containing 2E (JMJD2E); Lysine-specific demethylase 4E (Homo sapiens), B2RXH2; JMJD2E catalytic domain, FDH-coupled NADH fluorescence (FDH is formaldehyde dehydrogenase); Potency, µM (titrated, usually from 57.1 µM), for the others: top-dose activity change, negative = inhibition, usual class: inhibitors; actives 1.6% (n = 230,000); active means well fitted inhibition curve with a large enough effect, not every such curve was filed as active; inconclusive means small, poorly fitted or top-dose-only effect, or another doubt; inactive means no such curve, though single readings can be large or run the other way;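 further: potency means the concentration at half of the fitted maximal effect; 0% = wells with enzyme and -100% = buffer wells without enzyme; nearly all actives have a fitted effect of over 50% in size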
Target sequence (B2RXH2 1-337 limits assumed): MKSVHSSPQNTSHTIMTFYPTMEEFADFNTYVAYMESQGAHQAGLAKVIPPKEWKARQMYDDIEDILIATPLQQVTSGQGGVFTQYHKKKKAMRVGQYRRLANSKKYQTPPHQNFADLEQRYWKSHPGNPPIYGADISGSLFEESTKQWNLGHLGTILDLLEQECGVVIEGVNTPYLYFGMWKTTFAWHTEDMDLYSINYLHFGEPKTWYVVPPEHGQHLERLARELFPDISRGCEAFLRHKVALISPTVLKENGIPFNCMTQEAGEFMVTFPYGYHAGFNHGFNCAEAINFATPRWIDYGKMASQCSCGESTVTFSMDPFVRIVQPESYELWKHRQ
* marks the source's active call; other numbers are inactive results; ? = inconclusive; . = no result shown; ! = a repeat was not active; [ ] = another dose, or the depositor's remark. Sampled rows, rich in hits. Any-hit rate of the full collection: about 13%. Unless noted, the call rests on the fitted dose curve; in most records, active means well fitted curve in the direction sought with a large enough effect; inconclusive means small, poorly fitted or top-dose-only effect, or another doubt; inactive means no such curve, though single readings can be large; an effect the other way counts as inactive or inconclusive.

SMILES	Sfp PPTase inh	G9a inh	LMNA splice mod	ALDH1A1 block	miR-21 reporter	JMJD2E inh
Cc1ccn(C(=O)c2ccc(NC(=O)CC(C)C)cc2)n1	16.9%	11.1%[59 µM]	6.7%[46 µM]	2.0%	-3.7%	-13.7%
Clc1ccc2c(NNc3ccccc3Cl)ccnc2c1	-1.8%	3.16µM*	-6.5%	4.5%	-6.2%	2.6%
CCc1nc2ccc(C(=O)NCc3cc(OC)ccc3OC)cc2nc1CC	.	1.9%[59 µM]	?	.	0.6%	.
CCc1cccc(C)c1NC(=S)N(CCCN1CCOCC1)Cc1cccnc1	?	1.8%[59 µM]	.	?	-0.9%	9.2%
CC(=O)Nc1ccc(NC(=O)CSc2nnc(-c3cccnc3)o2)cc1	.	-6.8%	.	.	.	.
COc1cc(CN2CCN(CC#Cc3ccccc3)CC2CCO)cc(OC)c1 (stereo not drawn)	12.4%	15.3%	.	.	-2.7%	.
O=C1Nc2ccc(I)cc2/C1=C/c1cc(Br)c(O)c(Br)c1	?	21.2µM*	?	-6.9%	.	1.8%
O=C1/C(=C/c2cccs2)SC(=S)N1CC(=O)N1CCCCC1CCO (stereo not drawn)	-10.9%	70.8µM*	.	.	-12.0%	.
Cc1cccc(NC(=O)CSc2ccc(-c3ccco3)nn2)c1C	22.4µM*	-12.7%[59 µM]	4.3%	23.8µM*	0.3%	?
CCOc1ccccc1CNC(=O)c1cc2n(n1)CCCN(Cc1ccc(C)cc1)C2=O	.	14.7%[59 µM]	?	.	3.5%	.
Cc1ccc(C)c(CSc2nc3c([nH]c4ccccc43)c(=O)n2C)c1	.	0.3%[59 µM]	?	.	-0.1%	.
Cc1ccc(SCC(=O)n2nc(C)cc2C)cc1	8.9%	-2.1%[59 µM]	-19.1%	7.8%	-11.2%	4.6%
COCc1cc(=O)n2c(-c3ccccc3OC)n[nH]c2n1	9.2%	3.16µM*	-7.1%	-12.2%	-1.2%	?
COc1ccccc1NC(=O)Cn1c(=O)n(CCc2ccccc2)c(=O)c2c3c(sc21)CN(C(C)=O)CC3	.	-0.4%[59 µM]	.	.	15.6%	.
COc1ccc(NN=Nc2nc3c([nH]2)c(=O)n(C)c(=O)n3C)cc1	15.8µM*	.	.	8.91µM*	2.9%	?
O=C(c1cccc(NS(=O)(=O)c2ccc(F)cc2)c1)N1CCN(c2ccccc2)CC1	.	-45.9%	.	.	.	.
CSc1ccc2c(c1)N(CCC1CCCCN1C)c1ccccc1S2 (stereo not drawn)	-20.5%	17.8µM*!	?	0.8%	?	?
COc1ccc(/C(O)=C2/C(=O)C(=O)N(Cc3ccco3)C2c2cccs2)cc1 (stereo not drawn)	10µM*	10.4%[59 µM]	2.8%	5.7%	-41.2%	?
Cc1cccc(NC(=O)CNC(=O)c2cn(Cc3ccccc3)nc2-c2cccnc2)c1C	.	-1.2%[59 µM]	.	.	.	.
CCN(CC)c1ccc(N=Cc2cc(Br)ccc2O)cc1	63.1µM*	14.1µM*	.	7.94µM*	?	?
O=C(/C=C\c1ccc2c(c1)OCO2)NC1CC(=O)N(c2ccc(F)cc2)C1 (stereo not drawn)	.	4.3%[59 µM]	?	.	8.5%	.
Cc1ccc(/C=N/NC(=O)c2cccc3ccccc23)o1	-16.7%	?	.	.	5.5%	.
COc1cc2c(cc1C=O)OC(C)C2 (stereo not drawn)	16.8%	-4.0%[59 µM]	4.8%[46 µM]	?	3.3%	-21.5%
COc1ccc(NCc2c(O)ccc3ccccc23)cc1	.	.	.	1.58µM*	.	.
CN(C)S(=O)(=O)c1ccc(C(=O)NCc2nnc(SCC(=O)Nc3ccc(F)cc3)n2-c2ccc(F)cc2)cc1	0.2%	10.3%[59 µM]	-7.5%	7.08µM*	-7.8%	-2.6%
SMILES	Sfp PPTase inh	G9a inh	LMNA splice mod	ALDH1A1 block	miR-21 reporter	JMJD2E inh
O=C(NC1CCCCC1)N1CCCCCC1	8.5%	-7.1%	-1.0%	4.2%	-7.4%	5.3%
O=C(NNC(=O)c1sc2cccc(Cl)c2c1Cl)Nc1ccccc1	?	-2.2%[59 µM]	0.5%	?	-7.3%	7.0%
O=C1c2ccccc2C(=O)N1CSc1nnnn1-c1ccccc1	9.3%	9.1%[12.7 µM]	-6.2%	?	-1.3%	-1.0%
Cc1ccc(Cl)cc1N1C(=O)CC(Sc2ncccn2)C1=O (stereo not drawn)	-6.4%	.	.	.	3.2%	.
COc1ccc(NC(=O)CCc2nc3c(C)nn(-c4ccc(C)cc4)c3n(C)c2=O)c(OC)c1	.	-8.0%[12.7 µM]	1.5%[46 µM]	.	-1.9%	.
CC1(C)CC(=O)C/C(=N/Nc2nc3ccccc3s2)C1	0.8%	50.1µM*	-24.8%[46 µM]	?	-29.6%	-1.4%
CCc1nc(SCC(=O)Nc2ccc(C(=O)O)cc2)n[nH]1	9.2%	44.7µM*	-2.2%	11.9%	-3.3%	-10.3%
COc1cccc(-c2nc(CS(=O)(=O)CC(=O)NC3CCCCCC3)c(C)o2)c1	9.7%	9.7%	.	.	-1.4%	.
C[C@H](NC(c1cccc2nc(O)c(O)nc12)P(=O)(O)O)c1ccc(Br)cc1 (stereo partly drawn)	-5.3%	.	.	.	.	.
CCc1ccc(NCc2cc3cc4c(cc3n(CC(=O)Nc3ccccc3Cl)c2=O)OCO4)cc1	.	?	.	.	-8.0%	.
c1ccc2nc(-c3nc4ccccc4o3)ccc2c1	?	22.5%[59 µM]	0.9%	?	25.2%	0.6%
CCC(=O)N1CC23C=CC(CC2CC12CCCCC2)O3 (stereo not drawn)	1.7%	-4.9%	-0.7%	15.8µM*	1.5%	2.0%
O=C(Nc1cccnc1)c1ccc2nc(-c3ccccc3)c(-c3ccccc3)nc2c1	4.2%	?	-3.9%[46 µM]	17.8µM*	15.7%	?
O=[N+]([O-])c1ccc(-c2ccc(/C=N/Nc3nc(NCc4ccccc4)nc(N4CCOCC4)n3)o2)cc1	13.5%	25.1µM*	.	?	0.3%	-4.2%
O=C(C[n+]1cccc(C(=O)N/N=C/c2cccc([N+](=O)[O-])c2)c1)c1ccccc1	.	50.1µM*	.	.	.	.
COc1ccc(/C=C2/C(=O)ON=C2C)cc1Cl	79.4µM*	15.8µM*	.	.	3.6%	.
COc1ccc(C(=O)NC2CCSc3ccccc32)cc1 (stereo not drawn)	11.4%	19.5%	.	.	-24.9%	.
O=C(NCC1CC1)c1ccc(Oc2cc(Cl)cc(Cl)c2)o1	-14.4%	.	.	?	-0.1%	1.2%
Cc1cc(=O)oc2cc(OC(C)C(=O)NC3(C#N)CCCCC3)ccc12 (stereo not drawn)	.	13.5%[0.501 µM]	.	.	.	.
CCCCCCn1c(-c2cccs2)n[nH]c1=S	-13.9%	5.62µM*	.	?	-1.0%	?
Nc1nc2ncc(C(=O)c3cc(Cl)cc(Cl)c3O)cc2s1	-13.2%	50.1µM*	-1.2%[46 µM]	?	-7.6%	?
O=C(O)c1ccc(S(=O)(=O)/N=C2\C=C(Nc3ccccc3F)C(=O)c3ccccc32)cc1	?	12.6µM*	.	.	50.4%	.
O=C(Nc1ccc2c(c1)OCO2)C1CCCCC1	7.4%	?	.	.	-48.3%	.
Cn1c(N)c(Br)c(-c2ccc(F)cc2)c(C#N)c1=O	3.1%	-0.6%	-8.9%[46 µM]	5.9%	-3.8%	-6.4%
